Hit rate of the full screen: of about 2,100 compounds, about 770 (37%) were called active. This is one part of the list. Unmarked numbers belong to inactive results.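 Rule for the calls: active = by-eye trace score of 1 for enhancers or -1 for inhibitors, so actives lie on both sides (some results past the limit were not filed as active); inactive = score 0, or 3 fluorescent, or 4 baseline rise.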
The compounds below were run against G protein-activated inward rectifier potassium channel 2 (Homo sapiens) + G protein-activated inward rectifier potassium channel 1 (Homo sapiens) (UniProt P48051+P48549) (assay: GIRK1/2 thallium flux modulators, retest, confirmation, cell-based, HEK293 rmGlu8/hGIRK1/2, FluoZin-2 (AID 623911)). Settings: HEK293 rmGlu8/hGIRK1/2, thallium flux FluoZin-2; actives lie on both sides; glutamate co-added at its EC20 level.
Chain of G protein-activated inward rectifier potassium channel 2 (Homo sapiens) + G protein-activated inward rectifier potassium channel 1 (Homo sapiens) (P48051 whole entry, looked up): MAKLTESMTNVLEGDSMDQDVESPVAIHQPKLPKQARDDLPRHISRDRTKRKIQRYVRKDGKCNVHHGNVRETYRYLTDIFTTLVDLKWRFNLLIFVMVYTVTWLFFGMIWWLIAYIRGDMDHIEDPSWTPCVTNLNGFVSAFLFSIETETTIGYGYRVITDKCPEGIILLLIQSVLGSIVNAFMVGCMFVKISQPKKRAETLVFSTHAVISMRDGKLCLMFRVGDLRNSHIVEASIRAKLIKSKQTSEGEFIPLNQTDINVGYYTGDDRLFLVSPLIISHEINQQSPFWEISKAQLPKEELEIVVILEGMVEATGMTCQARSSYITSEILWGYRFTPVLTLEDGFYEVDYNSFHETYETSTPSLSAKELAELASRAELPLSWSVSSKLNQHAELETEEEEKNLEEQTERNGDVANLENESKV
Chain of G protein-activated inward rectifier potassium channel 2 (Homo sapiens) + G protein-activated inward rectifier potassium channel 1 (Homo sapiens) (P48549 whole entry, looked up): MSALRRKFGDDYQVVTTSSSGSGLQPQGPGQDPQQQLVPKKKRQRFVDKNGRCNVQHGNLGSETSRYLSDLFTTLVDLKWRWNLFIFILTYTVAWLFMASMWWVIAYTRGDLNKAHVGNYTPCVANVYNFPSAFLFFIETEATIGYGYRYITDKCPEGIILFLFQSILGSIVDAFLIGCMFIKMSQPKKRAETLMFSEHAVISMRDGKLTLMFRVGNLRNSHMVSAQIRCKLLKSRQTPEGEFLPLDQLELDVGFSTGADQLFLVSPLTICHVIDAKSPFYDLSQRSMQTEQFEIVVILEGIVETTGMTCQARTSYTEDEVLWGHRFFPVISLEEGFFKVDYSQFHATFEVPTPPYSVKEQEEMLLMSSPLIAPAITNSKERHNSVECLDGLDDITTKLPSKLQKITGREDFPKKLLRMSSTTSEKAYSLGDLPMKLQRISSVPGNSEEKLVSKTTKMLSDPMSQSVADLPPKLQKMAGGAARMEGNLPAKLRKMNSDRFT
With `Fc1ccccc1/C=N/NC(=S)Nc1ccc(Cl)cc1Cl` the manual score was 0.
`CN(C)Cc1cc(C(C)(C)C)c(O)c(C(C)(C)C)c1` was tested, and the manual score was -1 (active).
Compound `CCc1c(C)nc(SCC(=O)N2CCc3ccccc32)[nH]c1=O` has a manual score of 3.
Work on `CCc1cc(-c2n[nH]c(=S)n2C(C)c2ccccc2)cs1` (stereo not given) yielded a manual score of -0.5.
Compound `S=c1[nH]ccn1-c1cccc(Cl)c1` has a manual score of 0.
Work on `COCCn1nnnc1C(c1ccccc1)N1CCN(c2ccccc2)CC1` (stereo not given) yielded a manual score of 0.
With `CCOC(=O)Cn1c(=O)oc2cc(S(=O)(=O)Nc3ccc(N(CC)CC)cc3C)ccc21` the manual score was 0.
`CCCCCn1c(NCc2ccco2)nc2ccccc21` was tested, and the manual score was -1 (active).
In the case of `CCCCCCCC1CC(CSC(=N)N)OC1=O` (stereo not given), the manual score was -1 (active).
Work on `CC(C)Oc1ccc(C2CC(=O)N(c3ccccc3)C2=O)cc1` (stereo not given) yielded a manual score of 0.
In the case of `CCc1nc(SCC(=O)N2CC(=O)Nc3ccccc32)c2c(C)c(C)sc2n1`, the manual score was 1 (active).
Work on `COc1ccc(/C=C/C(=O)N2CCN(S(=O)(=O)/C=C/c3ccccc3)CC2)cc1OC` yielded a manual score of 0.
With `Cc1cccc(NC(=S)NNC(=O)c2csc3c2CCC(C)C3)c1` (stereo not given) the manual score was 1 (active).
For `CCOC(=O)CSc1cccc2cccnc12`, the manual score was 0.
For `S=C(Nc1ccc(Oc2ccccc2)cc1)NC1CCCC1`, the manual score was 1 (active).
Compound `Cc1ccc(C(=O)NNC(=S)Nc2cccc3ccccc23)s1` has a manual score of 0.
Work on `CCc1c(C)sc(NC(=O)CCc2ccc(OC)cc2)c1C(N)=O` yielded a manual score of 0.
For `Cc1nc2ccc(NS(=O)(=O)c3ccc4c(c3)OCCO4)cc2s1`, the manual score was 0.
For `CCCCn1c(N)c(C(=S)NC(=O)CC(C)(C)C)c(=O)n(C)c1=O`, the manual score was 1 (active).
With `CSc1nc(-c2ccccc2)[nH]c(=S)c1C(C)=O` the manual score was 1 (active).
In the case of `O=C(Nc1cccc(Cl)c1)Nc1nccs1`, the manual score was 1 (active).
For `COC(=O)[C@H](CC(C)C)NC(=O)Nc1ccc2c(c1)OCCO2`, the manual score was 0.
`CN(C)c1ccc(/C=N\NC(=S)SCN2C(=O)C3CCC(C)(C2=O)C3(C)C)cc1` (stereo not given) was tested, and the manual score was 0.
In the case of `Fc1cccc(C2NN=C(c3ccccc3)S2)c1` (stereo not given), the manual score was 1 (active).
With `COCCCN(C(=S)Nc1cccc(Cl)c1)C(C)c1ccncc1` (stereo not given) the manual score was 0.
In the case of `COc1ccc(C(=O)NNC(=S)NC(=O)c2ccco2)cc1`, the manual score was 1 (active).
With `CCOC(=O)C1=C(C)Nc2nnnn2C1c1ccccc1Cl` (stereo not given) the manual score was -1 (active).
`O=C(NC(=S)Nc1ccccc1N1CCOCC1)c1cccs1` gave a manual score of 0.
`CCOC(=O)CC1=C(C(=O)OCC)C(c2cccs2)C(C#N)=C(N)O1` (stereo not given) gave a manual score of 0.
`O=c1c2ccccc2nc(-c2cccc(Cl)c2)n1O` was tested, and the manual score was 1 (active).
`Cc1ccc(S(=O)(=O)N2CCN(C)CC2)cc1-c1nnc2c3ccccc3c(C)nn12` gave a manual score of 0.
For `CN(CCC#N)C(=O)CSc1ncnc2sc(-c3ccccc3)cc12`, the manual score was 0.
For `O=C(CSc1c[nH]c2ccccc12)NCc1ccc2c(c1)OCO2`, the manual score was -0.5.
For `Cc1ccc(N(C(=O)CCC(=O)Nc2cc(C)on2)C(C(=O)NC2CCCC2)c2cccs2)cc1` (stereo not given), the manual score was -1 (active).
With `CCOC(=O)c1ccc(NC(=O)N2CCN(Cc3cccc(F)c3)CC2)cc1` the manual score was -1 (active).
`CC(NC(=O)COc1ccccc1)C(=O)NC1=NCCS1` (stereo not given) was tested, and the manual score was 0.
`CCCN(CCC)CCNC(=O)C(NS(=O)(=O)c1ccc2c(c1)CCC(=O)N2)c1ccccc1` (stereo not given) gave a manual score of 0.
In the case of `C/C(=N\NC(=O)COc1ccc(C)cc1C(C)C)c1ccc(-n2ccnc2)cc1`, the manual score was -1 (active).
`CCOC(=O)C(C(=O)OCC)c1cc(Br)c2noc3c2c1C(=O)c1ccccc1-3` showed a manual score of 3.
In the case of `Cc1c(N2C(=O)CS/C2=N\N=C\c2ccccc2O)c(=O)n(-c2ccccc2)n1C`, the manual score was 0.
With `C=CCN(CC=C)C(=S)NC(=O)c1ccc(C)c(Br)c1` the manual score was 1 (active).
`CCCc1nnc2n1N=C(c1ccc(OC)c(OC)c1)CS2` was tested, and the manual score was 0.
For `COc1ccc(NC(=S)SC)cc1OC`, the manual score was 0.
`COc1ccc(NC(=O)COC(=O)CC23CC4CC(CC(C4)C2)C3)c([N+](=O)[O-])c1` was tested, and the manual score was 0.
For `COc1ccc(OC)c(C(=O)c2coc3ccc(O)c(CN4CCOCC4)c23)c1`, the manual score was -1 (active).
With `Cc1ccc(Nc2cc(C)nn2-c2nc(C)cc(=O)[nH]2)cc1` the manual score was 1 (active).
In the case of `O=C1NC(=O)/C(=C\c2ccccc2Oc2ccc(F)c(F)c2)S1`, the manual score was 0.
`CCCCN(CCCC)C(=S)NC(=O)c1ccccc1Cl` was tested, and the manual score was 1 (active).
Work on `CC1CCCCN1CCCn1c(=S)[nH]c2ccccc2c1=O` (stereo not given) yielded a manual score of 0.
For `c1ccc(-c2nnc3ccc(N4CCCC4)nn23)cc1`, the manual score was 0.
`Cc1cccc(-c2nc(CN3CCCC(C(=O)NC4CCCCC4)C3)c(C)o2)c1` (stereo not given) was tested, and the manual score was -1 (active).
For `CCSc1nnc(NC(=O)C(Cc2ccccc2)n2cccc2)s1` (stereo not given), the manual score was 0.
Work on `O=C(N/N=C/c1ccc2cccc(OCc3ccccc3)c2n1)c1ccc(Br)cc1` yielded a manual score of 0.5.
`COc1ccc(NC2=Nc3cccc4cccc2c34)cc1OC` gave a manual score of 0.
For `CCOc1ccc(-c2nc(-c3ccc(OC)cc3)no2)cc1OCC`, the manual score was 0.
With `CN1C(=O)C2(C(C#N)=C(N)N(c3cc(Cl)cc(Cl)c3)C3=C2C(=O)CCC3)c2ccccc21` (stereo not given) the manual score was 0.
In the case of `O=C1CN(C(=O)CSc2nc3cc(Cl)ccc3c(=O)n2Cc2ccccc2)c2ccccc2N1`, the manual score was 1 (active).
Work on `O=C(CSc1cccc2cccc(Cl)c12)NCc1cccs1` yielded a manual score of 0.
In the case of `Cc1ccc(C(=O)Nc2nc(-c3ccccc3)c(-c3ccccc3)o2)cc1`, the manual score was 1 (active).
`Cc1ccc(NC(=O)Cn2cccc2)cc1Cl` showed a manual score of 0.
With `O=C(Nc1ccccc1)c1ccccc1NS(=O)(=O)c1ccc(Cl)s1` the manual score was -1 (active).
`CCC(=O)Nc1ccc2c(c1)ncn2-c1ccc(OC)cc1` was tested, and the manual score was 0.
For `CN(C)S(=O)(=O)c1cccc(NC(=O)Cc2ccc(Cl)cc2)c1`, the manual score was 1 (active).
For `O=c1c2ccccc2nc(-c2ccccc2)n1/N=C/c1ccc([N+](=O)[O-])cc1`, the manual score was 0.
`CC(Sc1nc2ccccc2c(=O)[nH]1)C(=O)O` (stereo not given) showed a manual score of 0.

— PubChem BioAssay AID623911 (Vanderbilt High Throughput Screening Facility, 2012)
